In PubChem BioAssay:
Inconclusive results are not listed. Active and inactive are the calls of the source.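 How the source made its calls, unless noted: active means binding below the plate cutoff, the plate median minus 3 SD, with a reading above zero; inconclusive means below the plate cutoff but reading exactly zero; inactive means the rest.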

Key:
[1] = rapamycin-like changes in RPL19A-GFP expression – cell-based, S. cerevisiae, multiplex flow cytometry, primary screen (AID 1862; in the data active means percent of DMSO control GFP below about 86%;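 further: lower values mimic rapamycin by blocking the RPL19A rise seen in DMSO cells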); conditions: S. cerevisiae RPL19A-GFP strain, flow cytometry fluorescence, 3 h; at 10 µM; stronger effect = lower value
[2] = TOR pathway GLN3 branch reporter MEP2-GFP changes – S. cerevisiae, multiplex flow cytometry, primary screen (AID 1867;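 active means GFP response, as percent of the DMSO control, above the screen-wide mean plus 3 SD, about 139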;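 further: median GFP channel fluorescence of barcode-gated MEP2-GFP cells measured by flow cytometry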); conditions: S. cerevisiae MEP2-GFP strain, 3 h, at 10 µM, stronger effect = higher value, 100% means same as DMSO wells
[3] = TOR pathway RTG branch CIT2 reporter changes – S. cerevisiae, GFP fusion, multiplex flow cytometry, primary screen (AID 1870;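 active means percent response above a set limit, the screen-wide mean plus 3 SD, cut at about 130% in these data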;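 further: barcoded CIT2-GFP strain pooled with four other GFP strains with rapamycin as positive control; median GFP fluorescence per well over plate mean of DMSO wells so 100% = DMSO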); conditions: S. cerevisiae CIT2-GFP expression, 3 h, at 10 µM, stronger effect = higher value
[4] = TOR pathway LAP4-GFP level changes – S. cerevisiae, multiplex flow cytometry, primary screen (AID 1873;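 active means GFP signal, as percent of the solvent control, above the screen mean plus 3 SD, about 149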); conditions: S. cerevisiae LAP4-GFP expression, 3 h, at 10 µM, stronger effect = higher value
[5] = yeast AGP1-GFP level changes, GLN3 branch – cell-based, multiplex flow cytometry, S. cerevisiae, primary screen (AID 1887;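 active means GFP signal above the screen-wide mean plus 3 SD, that is over about 124.5% of the solvent control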;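 further: AGP1-GFP fusion strain of S. cerevisiae within a five-strain barcoded multiplex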); conditions: 3 h, at 10 µM, stronger effect = higher value
[6] = reduced mouse 2C T cell binding to pMHC/ICAM-1 vesicles – MLPCN validation set, flow cytometry, LFA-1/ICAM-1 modulator project, pilot screen (AID 2523;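 active means response below a set limit, under 55% cells CD8-positive and vesicle-bound, and CD8 cells' 90th-percentile brightness under 279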;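 on vesicle binding response: mean PE anti-B7-1 fluorescence of CD8+ cells relative to row control; 100% = QL9-loaded vesicles with DMSO vehicle in the same plate row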); conditions: 2C mouse CD8+ T cells, at 7 µM, stronger effect = lower value; double positive events: measured here: CD8+/vesicle+ event percentage
[7] = molecular target: Integrin beta-1 (Homo sapiens) + Integrin alpha-4 (Homo sapiens) (UniProt P13612+P05556); test: alpha4beta1 integrin LIBS antibody binding reduction – U937 cells, HUTS-21 mAb, flow cytometry, validation set, VLA-4 allosteric modulator project, pilot screen (AID 2674;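 active means inhibition above 50%, about 3 SD of the validation set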;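 further: antibody binding induced by the VLA-4 ligand LDV present at three times its Kd; 0% = LDV ligand with antibody and no compound and 100% = antibody without LDV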); conditions: HUTS-21 LIBS mAb binding, at 6.7 µM, stronger effect = higher value, binding induced by LDV ligand
[8] = calorie-restriction mimetic ROS inhibitors, yeast – validation compound set, pilot screen (AID 2706;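 active means superoxide response below 65% of plate, a cut near 3 SD across the whole screen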;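 further: yeast exposed to compound for one week at 30 degrees C before staining; 100% = mean of all compound wells on the same plate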); conditions: S. cerevisiae aging, superoxide DHE fluorescence; at 10 µM; stronger effect = lower value
[9] = molecular target: Beta-adrenergic receptor kinase 1 (Homo sapiens) (UniProt P25098); test: GRK2 binders displacing RNA aptamer, biochemical, validation, human GRK2, bead flow cytometry (AID 488806;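 active means aptamer binding inhibition above 30%, about 3 SD of noise from non-fluorescent compounds; inactive means inhibition at or below 30%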); conditions: bead-bound GRK2, FAM-aptamer displacement, at 10 µM, stronger effect = higher value
[10] = molecular target: Beta-2 adrenergic receptor (Homo sapiens) (UniProt P07550); test: agonist-induced loss of surface beta2AR – cell-based, FAP fluorogen, flow cytometry, validation set, pilot screen (AID 504459;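 active means percent response above 42, roughly 3 SD of non-fluorescent test compounds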;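 further: agonist-driven loss of surface beta2AR via internalization measured by FAP dye flow cytometry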); conditions: Am2.2-beta2AR cells, at 10 µM, stronger effect = higher value
[11] = molecular target: AP-2 complex subunit beta (Homo sapiens) (UniProt P63010); test: beta-arrestin/AP2 interaction blockers – biochemical, validation set, GST-AP2 beads, flow cytometry, pilot screen (AID 504541;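 active means inhibition above 54%, about 3 SD of non-fluorescent compounds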;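 further: AP2 carries R879A mutation and is captured from E. coli lysate; bead-bound FITC arrestin peptide fluorescence measuring arrestin peptide binding to AP2; 0% = DMSO wells and 100% = excess unlabeled arrestin peptide control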); conditions: FITC arrestin peptide, at 10 µM, stronger effect = higher value, AP2 beta2 appendage fragment, R879A mutant
[12] = cytosolic pH regulators acting via V-ATPase – S. cerevisiae, pHLuorin, HTS validation (AID 504600; in the data active means response above about 15%;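 further: plate controls were DMSO for no effect and reference compound for full effect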); conditions: V-ATPase proton transport, at 10 µM, stronger effect = higher value
[13] = tested on: anti-desmoglein-3 scFv antibody binding to human DSG3; test: blockers of pathogenic pemphigus antibody–desmoglein-3 binding – biochemical, validation compound set, bead-based, flow cytometry, pilot screen (AID 588368); conditions: Protein G beads, DSG3-Fc, scFv-GFP binding, at 10 µM, stronger effect = lower value;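 further: signal is the median channel fluorescence of bead-bound GFP antibody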
[14] = Nile Red efflux blockade in pump-expressing yeast – validation compound set, multiplex, phenotypic, pilot screen (AID 588506;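 active means efflux inhibition above 0.42, the validation set average plus 4 SD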;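 further: Nile Red retained in cells so higher fluorescence means more efflux inhibition; 0 = negative control wells and 1 = enniatin B 25 µM full block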); conditions: S. cerevisiae pump-expressing triplex, Nile Red efflux flow cytometry; at 10 µM; stronger effect = higher value; the pumps come from Candida albicans
[15] = molecular target: ATP-binding cassette sub-family B member 6 (Homo sapiens) (UniProt Q9NP58); test: blockers of ABCB6-driven porphyrin uptake – K562-ABCB6 cells, flow cytometry, validation set, pilot screen (AID 588550;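 active means inhibition above the screen-wide mean plus 3 SD, about 51%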;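 further: 0% = DMSO wells and 100% = benzethonium chloride 70 µM positive control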); conditions: K562-ABCB6 porphyrin accumulation, 1 h, at 10 µM, stronger effect = higher value
[16] = AML differentiation inducers, ER-HoxA9 marrow cells – cell-based, GFP/MAC1 double positive, flow cytometry, validation set, primary screen (AID 588685;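 active means differentiation response of at least 50%, scaled between solvent and reference control, from cells with both markers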;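 further: compound exposure lasts four days before antibody staining and flow analysis; 0% = DMSO wells and 100% = 5 µM fulvestrant positive control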); conditions: stronger effect = higher value, normalized: vehicle 0, fulvestrant 100

Sequence of AP-2 complex subunit beta (Homo sapiens) (P63010 whole entry, looked up, the tested form may be a part, one chain of several): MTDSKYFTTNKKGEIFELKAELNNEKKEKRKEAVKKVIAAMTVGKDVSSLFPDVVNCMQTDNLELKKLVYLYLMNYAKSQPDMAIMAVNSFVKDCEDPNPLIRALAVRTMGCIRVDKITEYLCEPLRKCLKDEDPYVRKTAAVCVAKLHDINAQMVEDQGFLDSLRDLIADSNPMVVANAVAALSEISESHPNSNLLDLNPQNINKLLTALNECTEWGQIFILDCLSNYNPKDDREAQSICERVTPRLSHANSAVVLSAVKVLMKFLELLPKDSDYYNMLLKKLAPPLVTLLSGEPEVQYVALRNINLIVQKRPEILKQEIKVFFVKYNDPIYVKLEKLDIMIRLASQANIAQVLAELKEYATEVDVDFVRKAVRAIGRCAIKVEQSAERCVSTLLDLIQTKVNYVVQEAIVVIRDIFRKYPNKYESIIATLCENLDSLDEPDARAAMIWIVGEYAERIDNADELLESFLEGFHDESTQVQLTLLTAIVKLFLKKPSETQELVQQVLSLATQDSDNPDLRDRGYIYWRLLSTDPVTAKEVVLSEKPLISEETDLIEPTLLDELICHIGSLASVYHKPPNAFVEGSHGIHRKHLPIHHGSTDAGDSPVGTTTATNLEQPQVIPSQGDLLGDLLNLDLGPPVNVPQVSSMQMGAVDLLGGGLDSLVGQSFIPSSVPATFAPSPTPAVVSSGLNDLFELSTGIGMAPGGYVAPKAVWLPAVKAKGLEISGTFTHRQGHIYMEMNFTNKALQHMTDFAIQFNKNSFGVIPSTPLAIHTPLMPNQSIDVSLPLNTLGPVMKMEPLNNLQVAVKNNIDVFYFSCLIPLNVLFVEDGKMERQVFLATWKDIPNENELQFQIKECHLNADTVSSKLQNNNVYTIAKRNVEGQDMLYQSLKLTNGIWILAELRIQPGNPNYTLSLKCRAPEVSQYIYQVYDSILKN
Sequence of Beta-adrenergic receptor kinase 1 (Homo sapiens) (P25098 whole entry, looked up): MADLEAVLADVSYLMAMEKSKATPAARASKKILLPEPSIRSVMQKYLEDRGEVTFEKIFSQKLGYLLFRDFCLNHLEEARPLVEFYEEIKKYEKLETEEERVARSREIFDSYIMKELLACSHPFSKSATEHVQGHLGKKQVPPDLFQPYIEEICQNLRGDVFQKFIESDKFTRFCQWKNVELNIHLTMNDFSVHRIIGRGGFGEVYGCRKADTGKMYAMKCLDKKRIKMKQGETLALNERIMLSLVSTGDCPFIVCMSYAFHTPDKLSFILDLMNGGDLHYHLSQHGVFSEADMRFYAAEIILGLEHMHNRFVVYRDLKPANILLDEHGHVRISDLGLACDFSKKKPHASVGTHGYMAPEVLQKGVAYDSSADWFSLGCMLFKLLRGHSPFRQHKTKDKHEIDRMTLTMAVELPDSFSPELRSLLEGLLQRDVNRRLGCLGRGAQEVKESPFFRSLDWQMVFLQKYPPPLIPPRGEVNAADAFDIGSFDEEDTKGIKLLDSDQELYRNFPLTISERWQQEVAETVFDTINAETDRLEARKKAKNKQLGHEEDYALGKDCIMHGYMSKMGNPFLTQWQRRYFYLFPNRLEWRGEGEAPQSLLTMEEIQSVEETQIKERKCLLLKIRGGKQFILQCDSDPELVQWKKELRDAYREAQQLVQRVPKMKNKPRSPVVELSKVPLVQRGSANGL
Sequence of ATP-binding cassette sub-family B member 6 (Homo sapiens) (Q9NP58 whole entry, looked up): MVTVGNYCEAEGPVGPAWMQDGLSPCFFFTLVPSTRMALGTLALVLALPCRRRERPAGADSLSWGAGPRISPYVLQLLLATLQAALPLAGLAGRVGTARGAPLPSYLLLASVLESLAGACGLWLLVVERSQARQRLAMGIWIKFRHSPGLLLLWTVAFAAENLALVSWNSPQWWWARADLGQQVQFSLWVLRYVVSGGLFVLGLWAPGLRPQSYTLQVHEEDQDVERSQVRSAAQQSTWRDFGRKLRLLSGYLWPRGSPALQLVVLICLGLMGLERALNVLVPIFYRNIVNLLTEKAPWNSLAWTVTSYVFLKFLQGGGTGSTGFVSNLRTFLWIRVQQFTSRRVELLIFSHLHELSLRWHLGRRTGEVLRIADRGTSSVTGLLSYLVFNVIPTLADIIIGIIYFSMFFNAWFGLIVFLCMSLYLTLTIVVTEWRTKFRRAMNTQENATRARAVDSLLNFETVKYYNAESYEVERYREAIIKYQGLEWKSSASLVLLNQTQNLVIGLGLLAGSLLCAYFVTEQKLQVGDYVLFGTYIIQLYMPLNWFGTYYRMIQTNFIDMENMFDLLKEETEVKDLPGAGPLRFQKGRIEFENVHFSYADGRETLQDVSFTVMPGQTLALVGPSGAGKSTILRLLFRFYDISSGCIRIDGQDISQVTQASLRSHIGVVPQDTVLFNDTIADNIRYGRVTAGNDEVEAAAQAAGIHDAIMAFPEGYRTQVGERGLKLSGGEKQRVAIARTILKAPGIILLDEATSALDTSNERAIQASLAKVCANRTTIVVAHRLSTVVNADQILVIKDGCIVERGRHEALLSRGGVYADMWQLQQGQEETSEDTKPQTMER
Sequence of Beta-2 adrenergic receptor (Homo sapiens) (P07550 whole entry, looked up): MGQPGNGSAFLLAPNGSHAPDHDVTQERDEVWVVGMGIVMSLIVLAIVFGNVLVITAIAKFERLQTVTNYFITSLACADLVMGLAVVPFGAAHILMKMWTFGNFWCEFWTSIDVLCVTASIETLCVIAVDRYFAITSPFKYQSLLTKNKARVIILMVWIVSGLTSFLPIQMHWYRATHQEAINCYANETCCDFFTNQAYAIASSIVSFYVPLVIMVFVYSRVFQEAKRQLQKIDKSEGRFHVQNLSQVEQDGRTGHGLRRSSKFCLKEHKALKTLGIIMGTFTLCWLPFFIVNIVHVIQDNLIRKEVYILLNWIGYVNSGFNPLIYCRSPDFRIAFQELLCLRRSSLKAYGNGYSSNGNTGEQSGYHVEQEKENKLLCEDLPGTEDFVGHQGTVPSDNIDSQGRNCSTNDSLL
Sequence of Integrin beta-1 (Homo sapiens) + Integrin alpha-4 (Homo sapiens) (P05556 whole entry, looked up): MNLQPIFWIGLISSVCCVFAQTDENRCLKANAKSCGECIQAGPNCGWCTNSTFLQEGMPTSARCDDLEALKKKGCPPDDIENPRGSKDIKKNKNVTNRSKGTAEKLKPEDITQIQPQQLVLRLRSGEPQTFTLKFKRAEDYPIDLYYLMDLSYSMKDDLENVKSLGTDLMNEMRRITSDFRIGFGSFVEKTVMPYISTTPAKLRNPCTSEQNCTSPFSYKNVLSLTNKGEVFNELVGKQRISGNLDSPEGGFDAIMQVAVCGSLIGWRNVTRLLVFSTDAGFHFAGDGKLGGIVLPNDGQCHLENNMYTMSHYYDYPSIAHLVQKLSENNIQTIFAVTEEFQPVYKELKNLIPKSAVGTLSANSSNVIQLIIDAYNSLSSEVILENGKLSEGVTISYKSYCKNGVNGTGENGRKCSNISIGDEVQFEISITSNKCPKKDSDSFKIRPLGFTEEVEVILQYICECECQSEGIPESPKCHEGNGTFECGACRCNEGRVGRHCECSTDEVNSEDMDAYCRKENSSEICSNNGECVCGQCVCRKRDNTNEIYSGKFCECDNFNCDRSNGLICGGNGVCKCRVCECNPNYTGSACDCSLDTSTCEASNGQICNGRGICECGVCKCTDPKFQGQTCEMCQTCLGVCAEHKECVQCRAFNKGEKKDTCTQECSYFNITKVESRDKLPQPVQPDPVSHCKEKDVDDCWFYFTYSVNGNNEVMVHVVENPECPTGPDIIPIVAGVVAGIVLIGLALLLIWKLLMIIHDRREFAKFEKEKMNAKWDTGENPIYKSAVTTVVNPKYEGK
Sequence of Integrin beta-1 (Homo sapiens) + Integrin alpha-4 (Homo sapiens) (P13612 whole entry, looked up): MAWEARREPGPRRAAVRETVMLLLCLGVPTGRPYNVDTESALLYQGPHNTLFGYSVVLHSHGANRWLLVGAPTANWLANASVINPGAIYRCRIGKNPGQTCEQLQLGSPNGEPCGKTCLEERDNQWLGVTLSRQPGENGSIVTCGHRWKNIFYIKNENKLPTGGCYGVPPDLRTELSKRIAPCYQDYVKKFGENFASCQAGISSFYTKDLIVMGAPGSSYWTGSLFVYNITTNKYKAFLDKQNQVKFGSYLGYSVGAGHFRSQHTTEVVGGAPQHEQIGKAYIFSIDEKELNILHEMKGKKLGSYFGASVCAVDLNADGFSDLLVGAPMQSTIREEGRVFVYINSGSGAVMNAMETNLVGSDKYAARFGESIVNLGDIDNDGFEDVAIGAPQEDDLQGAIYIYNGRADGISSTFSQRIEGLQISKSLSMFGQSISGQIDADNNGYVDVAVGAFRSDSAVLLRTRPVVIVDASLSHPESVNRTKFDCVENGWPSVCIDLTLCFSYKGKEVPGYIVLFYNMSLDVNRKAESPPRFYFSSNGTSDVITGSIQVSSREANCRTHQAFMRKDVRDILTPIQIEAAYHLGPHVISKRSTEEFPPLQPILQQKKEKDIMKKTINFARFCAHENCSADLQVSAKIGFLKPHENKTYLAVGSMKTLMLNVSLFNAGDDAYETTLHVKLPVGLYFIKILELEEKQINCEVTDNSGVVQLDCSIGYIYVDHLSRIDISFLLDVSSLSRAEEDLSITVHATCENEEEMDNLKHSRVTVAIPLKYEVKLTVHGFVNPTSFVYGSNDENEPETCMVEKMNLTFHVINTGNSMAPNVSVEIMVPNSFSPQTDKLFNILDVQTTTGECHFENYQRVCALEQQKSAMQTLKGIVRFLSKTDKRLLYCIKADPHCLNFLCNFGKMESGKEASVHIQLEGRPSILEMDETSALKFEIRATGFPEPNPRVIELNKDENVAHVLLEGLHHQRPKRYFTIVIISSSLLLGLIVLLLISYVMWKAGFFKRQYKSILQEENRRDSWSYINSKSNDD

COC(=O)c1ccccc1NC(=O)c1ccc(COc2ccc3c(c2)CCC3)cc1
64.4%: double positive events [6]
active: efflux inhibition (fraction of control) [14] 0.46
inactive: percent of DMSO control GFP [1] 99.6% | GFP response vs DMSO [2] 99.3% | percent response of DMSO control [3] 90.8% | GFP response vs DMSO [4] 105% | GFP response, % of DMSO [5] 94.8% | vesicle binding response [6] 521% | inhibition [7] 7.85% | superoxide response (% of plate) [8] 82.8% | aptamer binding inhibition [9] 5% | response [10] -3.71% | inhibition [11] 0.16% | response [12] -3.9% | binding (% of control) [13] 98.9% | inhibition [15] -3% | differentiation response [16] 1.22%

CCc1ccc2oc(=O)cc(CN3CCC(C)CC3)c2c1
inactive: percent of DMSO control GFP [1] 95% | GFP response vs DMSO [2] 104% | percent response of DMSO control [3] 95.8% | GFP response vs DMSO [4] 123% | GFP response, % of DMSO [5] 95.8% | vesicle binding response [6] 178% | inhibition [7] -18.2% | superoxide response (% of plate) [8] 98.9% | aptamer binding inhibition [9] 0% | response [10] 13.8% | inhibition [11] -0.51% | binding (% of control) [13] 103% | efflux inhibition (fraction of control) [14] -0.06 | inhibition [15] -5% | differentiation response [16] -12%
active: response [12] 85.2%
53.7%: double positive events [6]

C[C@@H]1C[C@H]2[C@@H]3C[C@H](F)C4=CC(=O)C=C[C@]4(C)[C@@]3(F)[C@@H](O)C[C@]2(C)[C@@]1(O)C(=O)COC(=O)C(C)(C)C
inactive: percent of DMSO control GFP [1] 101% | GFP response vs DMSO [2] 105% | percent response of DMSO control [3] 99.3% | GFP response vs DMSO [4] 98.7% | GFP response, % of DMSO [5] 99.2% | vesicle binding response [6] 142% | inhibition [7] 6.85% | superoxide response (% of plate) [8] 104% | aptamer binding inhibition [9] 3% | response [10] -5.56% | inhibition [11] 19.2% | response [12] 0.5% | binding (% of control) [13] 100% | efflux inhibition (fraction of control) [14] 0.14 | inhibition [15] 4% | differentiation response [16] -4.16%
58.5%: double positive events [6]

C[N+](C)(C)CCOP(=O)([O-])OC[C@H](O)CO
inactive: percent of DMSO control GFP [1] 103% | GFP response vs DMSO [2] 103% | percent response of DMSO control [3] 105% | GFP response vs DMSO [4] 108% | GFP response, % of DMSO [5] 114% | vesicle binding response [6] 133% | inhibition [7] -3.77% | superoxide response (% of plate) [8] 94.8% | aptamer binding inhibition [9] 1% | response [10] 2.22% | inhibition [11] -6.21% | response [12] 0.86% | binding (% of control) [13] 102% | efflux inhibition (fraction of control) [14] 0.25 | inhibition [15] 22% | differentiation response [16] -6.03%
60.1%: double positive events [6]

CCn1c(C)cc2c(c1=O)C(c1ccccc1)C(C(=O)OC)=C(N)O2 (stereo not given)
58.8%: double positive events [6]
inactive: percent of DMSO control GFP [1] 102% | GFP response vs DMSO [2] 105% | percent response of DMSO control [3] 98.3% | GFP response vs DMSO [4] 108% | GFP response, % of DMSO [5] 111% | vesicle binding response [6] 167% | inhibition [7] 18.5% | superoxide response (% of plate) [8] 108% | aptamer binding inhibition [9] 4% | response [10] -32.4% | inhibition [11] 1.11% | response [12] -16.3% | binding (% of control) [13] 102% | efflux inhibition (fraction of control) [14] 0.04 | inhibition [15] 7% | differentiation response [16] 4.86%

COc1ccc(C(=O)Nc2cccnc2)cc1C(=O)Nc1cccnc1
65%: double positive events [6]
inactive: percent of DMSO control GFP [1] 104% | GFP response vs DMSO [2] 107% | percent response of DMSO control [3] 102% | GFP response vs DMSO [4] 107% | GFP response, % of DMSO [5] 106% | vesicle binding response [6] 191% | inhibition [7] -3.77% | superoxide response (% of plate) [8] 104% | aptamer binding inhibition [9] 2% | response [10] 9.93% | inhibition [11] -14.1% | response [12] 0.74% | binding (% of control) [13] 99% | efflux inhibition (fraction of control) [14] -0.11 | inhibition [15] 8% | differentiation response [16] 13%

Cn1c(=O)c2nc3ccccc3nc2n(C)c1=O
61.5%: double positive events [6]
inactive: percent of DMSO control GFP [1] 94.6% | GFP response vs DMSO [2] 103% | percent response of DMSO control [3] 93.9% | GFP response vs DMSO [4] 112% | GFP response, % of DMSO [5] 94.3% | vesicle binding response [6] 198% | inhibition [7] 2.3% | superoxide response (% of plate) [8] 99.2% | aptamer binding inhibition [9] 0% | response [10] -7.58% | inhibition [11] -11.6% | response [12] 2.81% | binding (% of control) [13] 101% | efflux inhibition (fraction of control) [14] -0.1 | inhibition [15] 2% | differentiation response [16] -12%

CSCCC(NC(=O)/C(=C/c1ccc2c(c1)OCO2)NC(=O)c1cccc([N+](=O)[O-])c1)C(=O)O (stereo not given)
63.7%: double positive events [6]
inactive: percent of DMSO control GFP [1] 93.7% | GFP response vs DMSO [2] 123% | percent response of DMSO control [3] 101% | GFP response vs DMSO [4] 86.4% | GFP response, % of DMSO [5] 91.9% | vesicle binding response [6] 169% | inhibition [7] 4.52% | superoxide response (% of plate) [8] 93.4% | aptamer binding inhibition [9] 4% | response [10] 0.64% | inhibition [11] -5.32% | response [12] 0.74% | binding (% of control) [13] 105% | efflux inhibition (fraction of control) [14] -0.31 | inhibition [15] 14% | differentiation response [16] -6.55%

Cc1ccc(C2CC(=O)C(C=NCCN3CCN(C(=S)Nc4ccccc4)CC3)=C(O)C2)cc1 (stereo not given)
active: efflux inhibition (fraction of control) [14] 0.5
inactive: percent of DMSO control GFP [1] 103% | GFP response vs DMSO [2] 104% | percent response of DMSO control [3] 91.2% | GFP response vs DMSO [4] 110% | GFP response, % of DMSO [5] 107% | vesicle binding response [6] 417% | inhibition [7] -0.27% | superoxide response (% of plate) [8] 104% | aptamer binding inhibition [9] 5% | response [10] -26.2% | inhibition [11] -7.49% | response [12] -3.06% | binding (% of control) [13] 101% | inhibition [15] 3% | differentiation response [16] -10.9%
60.8%: double positive events [6]

CC1(C)CC(CNCCC(c2ccc(F)cc2)c2ccco2)CCO1 (stereo not given)
inactive: percent of DMSO control GFP [1] 96.1% | GFP response vs DMSO [2] 110% | percent response of DMSO control [3] 106% | GFP response vs DMSO [4] 82.5% | GFP response, % of DMSO [5] 103% | vesicle binding response [6] 272% | inhibition [7] 3.55% | superoxide response (% of plate) [8] 87.8% | aptamer binding inhibition [9] 3% | response [10] 4.87% | inhibition [11] 0.76% | response [12] 5.44% | binding (% of control) [13] 104% | efflux inhibition (fraction of control) [14] 0.12 | inhibition [15] 11% | differentiation response [16] -4.09%
93.3%: double positive events [6]
